From PubChem
MEKK3 PB1 HTS – modulators of MEKK3-MEK5 PB1 binding, primary screen, biochemical, wildtype MEKK3, multiplex bead flow cytometry, Alexa488-MEK5 | AID 1529, 2009 | binding response (% of control), % at 10 µM | actives 1.4% (n = 290,000) | bead-based flow cytometry, Alexa488-MEK5 binding to MEKK3; actives lie on both sides; 0 = blocked by unlabeled MEK5, 100 = vehicle;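 active means binding response more than 3 SD above or below the average of its plate-row segment, actives on both sides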;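 further: Alexa488 bead fluorescence after subtracting the streptavidin-only scavenger bead signal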
Target sequence (Q99759 whole entry, looked up): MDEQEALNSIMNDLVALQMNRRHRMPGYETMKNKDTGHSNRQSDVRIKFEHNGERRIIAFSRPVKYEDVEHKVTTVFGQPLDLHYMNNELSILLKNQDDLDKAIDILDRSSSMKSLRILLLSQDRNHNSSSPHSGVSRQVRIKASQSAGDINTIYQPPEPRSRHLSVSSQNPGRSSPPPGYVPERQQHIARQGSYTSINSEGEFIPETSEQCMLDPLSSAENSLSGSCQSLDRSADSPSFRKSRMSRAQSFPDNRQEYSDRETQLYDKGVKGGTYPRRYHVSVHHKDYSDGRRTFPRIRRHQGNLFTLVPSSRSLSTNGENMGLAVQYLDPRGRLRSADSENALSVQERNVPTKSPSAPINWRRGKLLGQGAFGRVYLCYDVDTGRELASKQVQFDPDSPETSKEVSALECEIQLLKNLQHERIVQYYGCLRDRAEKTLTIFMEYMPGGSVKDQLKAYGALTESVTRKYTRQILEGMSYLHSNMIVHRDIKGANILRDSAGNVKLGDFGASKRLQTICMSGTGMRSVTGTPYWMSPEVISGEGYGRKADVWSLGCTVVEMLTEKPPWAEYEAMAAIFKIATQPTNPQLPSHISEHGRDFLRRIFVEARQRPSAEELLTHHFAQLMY
GRK2 aptamer HTS – compounds blocking aptamer binding on GRK2 – biochemical, human GRK2, bead flow cytometry, HTS, primary screen; Beta-adrenergic receptor kinase 1 (Homo sapiens), P25098; FAM-aptamer displacement from GRK2; inhibition of aptamer binding, % at 10 µM; actives 0.59% (n = 330,000); AID 488847, 2010;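 active means inhibition of aptamer binding above 40%, roughly 3 SD of noise, on plates passing a quality check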;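 further: median bead fluorescence of bound FAM aptamer so fluorescent compounds give negative values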
MEKK2 WT-MEK5 – modulators of MEK5 binding to wildtype MEKK2, primary screen, biochemical, multiplex bead flow cytometry, Alexa488-MEK5; actives 1.1% (n = 290,000); Mitogen-activated protein kinase kinase kinase 2 (Homo sapiens), Q9Y2U5; binding response (% of control), % at 10 µM; Alexa488-MEK5 binding to MEKK2 WT; actives lie on both sides; in the data active means binding response below about 67% or above about 130%
MEKK2 mut-MEK5 – MEK5 binding signal on mutant MEKK2 PB1, primary screen, biochemical, multiplex bead flow cytometry, Alexa488-MEK5. Alexa488-MEK5 binding to MEKK2 mutant. percent response, % at 10 µM. actives 0.35% (n = 290,000); in the data active means percent response above about 24%, passing the limit was not always enough
GRK2 inh confirm – GRK2 aptamer-displacing inhibitors, retest, confirmation, biochemical, cherry pick 1, bead flow cytometry; shares compounds with GRK2 aptamer HTS; bead-bound GRK2, FAM-aptamer displacement; aptamer displacement, % at 10 µM; actives 4% (n = 2,000); AID 504451, 2011;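 active means aptamer displacement above 40%, near three times the noise of non-fluorescent compounds, on plates passing quality checks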;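 further: negative values mostly reflect intrinsic compound fluorescence rather than true enhancement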
Aptamer quench SP – quenches fluorescent RNA aptamer, GRK2 hit artifact; Carboxyfluorescein RNA aptamer on beads, flow cytometry quenching; hits give low values; fluorescence response (% of DMSO), % at 10 µM; shares compounds with GRK2 aptamer HTS; 2,000 tested, under 10 active;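 active means compounds that quench the bead-bound fluorescent RNA probe, cutting fluorescence to under half of the solvent control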;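 further: counterscreen run without GRK2 so only probe quenching by compound is measured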
GRK2 confirm 2 – GRK2 aptamer-displacing inhibitors, hit retest, confirmation, biochemical, cherry pick 2, bead flow cytometry; shares compounds with GRK2 aptamer HTS; bead-bound GRK2, FAM-aptamer displacement; inhibition of aptamer binding, % at 10 µM; 360 tested, under 10 active;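 active means inhibition of aptamer binding above 40%, about triple the noise seen with nonglowing compounds, on plates passing quality control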;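 further: negative values mostly come from compounds that fluoresce themselves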
FAM quench SP – aptamer fluorescence quenching in GRK2 counter-screen. shares compounds with GRK2 aptamer HTS. AID 588494. 360 tested, under 10 active. fluorescence response vs DMSO, % at 10 µM. carboxyfluorescein RNA aptamer beads, flow cytometry quenching; hits give low values;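 active means response vs DMSO under 50%, meaning signal dropped by over half, treated as fluorescence quencher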;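 further: labelled aptamer on streptavidin beads without GRK2 as a quench counter-screen; 100% = bead fluorescence of DMSO wells and lower means quenching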
The depositor's hits bear a star; / = no result given. Shown are actives, neighbours in structure and some others; about 2.5% of the full set was active somewhere.

SMILES	MEKK3 PB1 HTS	GRK2 aptamer HTS	MEKK2 WT-MEK5	MEKK2 mut-MEK5	GRK2 inh confirm	Aptamer quench SP	others
Cc1ccc(C2CC(=O)Nc3cc4c(cc32)OCCO4)s1 (stereo not given)	114	6	109	9	-2	101
O=C(CS(=O)(=O)c1cccc(C(F)(F)F)c1)Nc1ccccc1Cl	103	1	102	2	/	/	GRK2 confirm 2=-5;FAM quench SP=107
Nc1c(C(=O)c2ccc(Cl)cc2)sc2c1c(=O)[nH]c(=O)n2-c1ccccc1	101	100*	82	7	/	/	GRK2 confirm 2=-5;FAM quench SP=99
CC1Sc2ccc(S(=O)(=O)CCC(=O)NC(C)c3ccccc3)cc2NC1=O (stereo not given)	104	8	100	6	/	/	GRK2 confirm 2=26;FAM quench SP=97
O=C1C2CCCN2c2ccc(S(=O)(=O)N3CCOCC3)cc2N1Cc1ccccc1F (stereo not given)	113	1	109	5	/	/
CCn1c(SCC(=O)NC2=NCCS2)nnc1C(C)NC(=O)c1ccccc1Br (stereo not given)	99	0	101	2	/	/
CN(C)C/C=C/C(O)(c1ccccc1)c1ccccc1	101	0	104	3	/	/
CCOc1cc(N2CCOCC2)c(OCC)cc1NC(=O)c1ccc(F)c(S(=O)(=O)N2CCOCC2)c1	/	/	/	/	2	95
CC(=O)c1cc2c(cc1NC(=O)C1CN(C(C)=O)c3ccccc3O1)OCO2 (stereo not given)	/	26	/	/	0	104
O=S1(=O)CCC(N=Nc2c(O)n(Cc3ccccc3)c3ccccc23)C1 (stereo not given)	106	66*	101	12	-1	99
CN(C)CCCn1cnc2c1c(=O)[nH]c(=O)n2Cc1ccccc1	103	99*	100	-1	-1	92
Cn1c(=O)[nH]c(=O)c2c1nc(CN1CCN(c3ccc(F)cc3)CC1)n2CCN1CCOCC1	98	0	105	-6	/	/
COc1ccc(N=C2NC(=O)/C(=C\C=C\c3ccco3)S2)cc1	99	/	90	-9	/	/
Cc1cc(CNCc2cn(C)nc2-c2ccc(Oc3ccccc3)cc2)on1	99	100*	95	4	0	101
COc1ccc(CC(=O)NCc2ccc3c(c2)cc(C)n3C)cc1	112	67*	102	4	-2	95
CC1(C)N([O-])c2cc([N+](=O)[O-])ccc2[N+]1=O	95	68*	93	0	3	95
Cc1ccc([N+](=O)[O-])cc1S(=O)(=O)NCC1COc2ccccc2O1 (stereo not given)	104	54*	101	1	2	102
COc1cc(OC)c(C2=NOC(C(=O)O)C2)cc1Cl (stereo not given)	87	2	94	-6	/	/	GRK2 confirm 2=-26;FAM quench SP=100
COc1ccc(C(=O)OC(C)C(=O)NC2CCCCC2C)cc1S(=O)(=O)N1CCOCC1 (stereo not given)	/	0	/	/	/	/
NC(=O)c1nsc(C(=O)N(Cc2cccnc2)C(C(=O)NCc2ccc(F)cc2)c2ccc(F)cc2)c1N (stereo not given)	100	0	101	-7	/	/
C[C@]12C=CC(=O)C=C1CC[C@@H]1[C@@H]2C(=O)C[C@@]2(C)[C@H]1CC[C@]2(O)C(=O)COC(=O)CCC(=O)O	108	78*	112	6	1	97
COCc1c(C#N)c(NCCc2ccc(F)cc2)nc(C)c1[N+](=O)[O-]	116	2	104	-1	/	/
CCOc1cc(N2CCOCC2)c(OCC)cc1NC(=O)c1ccc(S(C)(=O)=O)cc1	95	90*	93	-15	5	106
Cc1oc(-c2ccccc2Cl)nc1CSCC(=O)NC1CCCC1	93	30	91	0	0	99
CCc1ccc(C(=O)COC(=O)c2cncc(Br)c2)cc1	107	1	102	1	/	/
SMILES	MEKK3 PB1 HTS	GRK2 aptamer HTS	MEKK2 WT-MEK5	MEKK2 mut-MEK5	GRK2 inh confirm	Aptamer quench SP	others
O=C(c1cc(-c2ccccc2)nc2ccccc12)N1CCCC1	103	0	102	-3	/	/
Cc1[nH]c2ccccc2c1/C=C/c1nc2ccccc2c(=O)n1-c1cccc([N+](=O)[O-])c1	90	0	90	-7	/	/
CC1=C(C(=O)OCC2CCCCC2)C(c2ccc(O)cc2)NC(=O)N1 (stereo not given)	106	16	107	4	-42	192
CC1CN(C(=O)COC(=O)c2ccc3ncsc3c2)CC(C)O1 (stereo not given)	/	0	/	/	/	/
CCCCn1c(N)c(N(CCOC)C(=O)c2ccc3c(c2)C(=O)N(c2cc(C)ccc2C)C3=O)c(=O)[nH]c1=O	105	3	101	5	/	/
Cc1nn(-c2ccccc2)c(C)c1NC(=O)COC(=O)CC(C)c1ccccc1 (stereo not given)	/	0	/	/	/	/
CSc1ccc(S(=O)(=O)NCc2ccc(C)cc2)cc1	95	71*	98	-4	0	102
O=C(Cc1ccccc1)Nc1ccc2c(c1)C(=O)N(CC1CCCO1)C2=O (stereo not given)	100	100*	96	-2	-1	96
O=C(CNC(=O)c1ccc(Cl)cc1Cl)OCn1nnc2ccccc2c1=O	/	0	/	/	/	/
CC1CCCC(C)N1C(=O)COC(=O)c1c[nH]c2ccccc12 (stereo not given)	/	1	/	/	/	/
O=S(=O)(NCc1ccc(F)cc1)c1ccc(-c2cnc(C3CC3)o2)cc1	101	51*	102	3	6	99
O=C1CC(N2CCc3ccccc32)C(=O)N1c1ccc(F)cc1 (stereo not given)	100	0	101	1	/	/
CC(C)c1ccc(C2NC(=O)c3ccccc3O2)cc1 (stereo not given)	99	0	94	-1	/	/
O=C1C=C(c2ccc3c(c2)oc2ccccc23)C[C@@H](c2ccc(Cl)cc2)C1	/	1	/	/	/	/
O=C(OCC(=O)N1CCN(S(=O)(=O)c2ccccc2)CC1)C1CCC1	/	59*	/	/	/	/	GRK2 confirm 2=13;FAM quench SP=101
COc1cc2oc3cc(C#Cc4ccc(N)cc4)ccc3c(=O)c2cc1OC	97	70*	90	-3	3	98
CC(C)C(c1nnnn1C(C)(C)C)N1CCOCC1 (stereo not given)	104	47*	102	3	-4	96
COc1cc(C2C(=O)N(C3CCCC3)CC(=O)N2Cc2ccco2)ccc1OC(C)C (stereo not given)	102	58*	104	4	-1	99
